Source: PubChem BioAssay (NCATS)
Inconclusive results are not listed. Activity calls are given as the source filed them. Calls come from the whole dose curve; as a rule, active = well fitted inhibition curve with a large enough effect; inconclusive = small, poorly fitted or top-dose-only effect; inactive = no such curve, though single readings can be large or run the other way.

assay: qHTS for Inhibitors of the Aldehyde Dehydrogenase Family (ALDH1A2, ALDH1A3, ALDH2, ALDH3A1) (AID 2061307); conditions: ALDH inhibition qHTS; series mostly up to 50.3 µM; note: nearly all actives have a fitted effect of over 50% in size; for Potency: test system not described further here
Potency is the fitted concentration of half-maximal effect.

Potency, inactive:
COc1ccc(-n2c(C)c(C(=O)O)c3cc(O)ccc32)cc1
O=C(Nc1ccccn1)c1cccs1
Cc1c(NCCOc2ccccc2F)cccc1C(N)=O
NC(=O)c1ccc(NC(=O)c2cnn(-c3ccccc3)n2)cc1
O=C1NC(c2ccc(N3CCOCC3)cc2)(c2ccsc2)CC(O)=C1Sc1ccccc1Cl (stereo not given)
CSCc1cccc(C(=O)Nc2cccnc2)c1
Cc1ccc(NC(=O)c2cnc3cc(C)ccn3c2=O)c(C)c1
O=C(Nc1nc2ccccc2c(=O)s1)c1ccc(F)cc1Cl
Cc1cn(-c2cc(NC(=O)c3ccc(C)c(N)c3)cc(C(F)(F)F)c2)cn1
NCC(=O)Nc1cc(O)cc(-c2nn3c(=O)cc(N4CCNCC4)nc3s2)c1
N[C@@H](CCC(=O)O)C(=O)Nc1cccc(-c2nn3c(=O)cc(N4CCNCC4)nc3s2)c1
C[S+](=O)([O-])c1ccc(-c2nnc3ccc(C(=O)NCCc4ccccc4F)cn23)cc1
CN(C)CC(=O)NC1CCCc2c1cnn2-c1ccc(OCCOCCOCCNC(=O)OC(C)(C)C)cc1 (stereo not given)
Cc1cnc(Cl)nc1NCc1ccc(-n2ccnn2)cc1
CC(C)C(=O)OCc1ccc(-c2nn(Cc3ccccc3)c3ccccc23)o1
COc1ccccc1CNC(=O)c1ccccc1N
CC(Sc1nc2nn(C3COC3)cc2c(=O)n1-c1ccccc1)c1ccccn1 (stereo not given)
COc1ccc(CC2NCCC3=CC(=O)CCC32)cc1O (stereo not given)
O=C(Nc1ccc(C(=O)N2CCCC2)cc1)c1cccc(Cl)c1
COc1cccc(NC(=O)c2cc3ccccc3[nH]c2=O)c1
CCN1C(=O)c2ccccc2S(=O)c2ccc(C(=O)NCc3cccc(C(F)(F)F)c3)cc21 (stereo not given)
[2H]C([2H])([2H])N1CCC(N(CCc2ccccc2)Cc2ccccc2)CC1
COc1cc(O)c(C(CC(=O)N2CC(C)CC(C)C2)c2ccc(S(=O)(=O)N(C)C)cc2)c(OC)c1 (stereo not given)
O=C(NCc1ccccc1Cl)c1ccc(-c2nn[nH]n2)cc1
O=C(c1ccco1)N1CCN(Cc2nc3ccccc3c(=O)n2-c2ccccc2C(F)(F)F)CC1
O=C(NCc1ccccn1)c1ccc2nnc(-c3ccc(OC(F)(F)F)cc3)n2c1
COc1ccc(F)cc1NC(=O)Cc1csc(-c2ccccc2Cl)n1
CS(=O)(=O)c1nc(-c2ccc(Br)cc2)cs1
Cc1ccc2c(=O)cc(C(=O)Nc3cccc(C(F)(F)F)c3)oc2c1C
CC(C)(C)NC(=O)c1ccc(NC(=O)c2cn(-c3ccccc3)nc2-c2cccnc2)cc1

Potency, active:
O=C(Cc1ccc(-c2csc(Nc3ccc(F)cc3)n2)s1)N1CCOCC1 7.12 µM
COc1cc2ccccc2cc1C(=O)NC(=S)Nc1cccc(C(=O)O)c1 4.49 µM
Cc1nc2cc(NS(=O)(=O)c3cc(C(=O)O)ccc3C)ccc2o1 12.6 µM
Cc1ccc(-c2cc(-c3c(Cc4ccc(S(N)(=O)=O)c(F)c4)c(CC4CC4)nn3-c3nc(C(=O)O)cs3)ccc2F)s1 17.9 µM
Cc1ccccc1C(=O)c1no[n+]([O-])c1C(=O)c1ccccc1C 10 µM
O=C(NC1CCCN(Cc2ccccc2)C1)c1ccc(-c2cccc([N+](=O)[O-])c2)o1 (stereo not given) 14.1 µM
Cc1ccc(C)n1-c1sccc1C#N 7.12 µM
O=C(Nc1nc(-c2ccccn2)cs1)C1CCCCC1 3.98 µM
Cc1cccc(Nc2nc(-c3ccccc3)c3cc(Cl)ccc3n2)c1 12.6 µM
O=C(CSc1nnc(-c2ccccn2)o1)Nc1ccc2c(c1)OCCO2 11.3 µM
